“And” between values parts separate entries of the source, which are not always exact repeats. Equal values may be shown once. Inconclusive results are not listed. A structure can be active in one record and inactive in another. The source made the active and inactive calls. Unless noted, calls come from the whole dose curve; as a rule, active = well fitted curve in the direction sought with a large enough effect in the repeat runs; inconclusive = weak or mixed curves; inactive = no such curve, though single readings can be large; an effect the other way counts as inactive or inconclusive.
Key:
[1] = qHTS assay to identify small molecule agonists of the hypoxia (HIF-1) signaling pathway - cell viability counter screen (AID 1224844; calls by dose curve; note: nearly all actives have a fitted effect of over 50% in size; note: potency is the fitted concentration of half-maximal effect)
Method in brief: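 CellTiter-Glo luminescence read-out, 30 min RT, taken in the same wells as the beta-lactamase HRE reporter assay; HRE-bla ME-180 cells, 0.5% dialyzed FBS, 17 hr compound treatment at 37C, 5% CO2.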

[2] = qHTS assay to identify small molecule agonists of H2AX (AID 1224845; active = well fitted activation curve with a large enough effect in the signal ratio in the repeat runs, not every such curve was filed as active; the % refers to the signal ratio; note: potency is the fitted concentration of half-maximal effect)
Method in brief: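 Phospho-H2AX Ser139 measured by HTRF (ex 320 nm; em 665 and 620 nm) after 24 hr antibody incubation. Compounds, 15 concentrations, 0.76% DMSO, were applied to CHO-K1 cells for 3hr at 37C before lysis.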

[3] = qHTS assay to identify small molecule agonists of the hypoxia (HIF-1) signaling pathway (AID 1224846; active = well fitted activation curve with a large enough effect in the signal ratio in the repeat runs, not every such curve was filed as active; the % refers to the signal ratio)
Method in brief: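 Beta-lactamase FRET read-out (CCF4-AM substrate) from ME-180 cells carrying an HRE-driven bla reporter, after 17 hrs compound exposure at 37C/5% CO2. Cells were seeded at 2,000 per well in 0.5% dialyzed FBS medium and preincubated 5 hrs.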

[4] = qHTS assay to identify small molecule agonists of H2AX - cell viability counter screen (AID 1224847; calls by dose curve; note: nearly all actives have a fitted effect of over 30% in size; note: potency is the fitted concentration of half-maximal effect; for activity change, negative = cytotoxicity: top concentration of the series differs between compounds)
Method in brief: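 Quantitative HTS viability measurement: CHO-K1 wild-type cells in serum (10% FBS) medium, short 3 hr drug exposure at 37C with 0.76% DMSO, CellTiter-Glo luminescent detection.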

[5] = qHTS assay to identify small molecule antagonists of the estrogen related receptor (ERR) signaling pathway from Tox21 library (AID 1224848); note: nearly all actives have a fitted effect of over 50% in size; note: potency is the fitted concentration of half-maximal effect
Method in brief: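 ERR cell line, 2,000 cells/well. 6 h settle, then compound (DMSO) added; 18 h at 37 C; ONE-Glo luminescence after 30 min RT.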

[6] = qHTS assay to identify small molecule agonists of the estrogen related receptor (ERR) signaling pathway from Tox21 library (AID 1224849; calls by dose curve; note: nearly all actives have a fitted effect of over 15% in size); conditions: ERR reporter cell line, ONE-Glo luciferase, 18 h
Method in brief: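 Luminescence readout (ONE-Glo, 30 min RT) after 18 h compound exposure at 37 C of NTP-supplied ERR reporter cells; cells were plated 6 h before compound addition by pin tool.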

[7] = qHTS RealTime-Glo MT Cell Viability Assay in HEK293 cells - 32 hour (AID 1224868); note: nearly all actives have a fitted effect of over 50% in size; note: potency is the fitted concentration of half-maximal effect; for activity change, negative = cytotoxic: top concentration of the series differs between compounds
Method in brief: (§1)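 Homogeneous bioluminescent viability format in HEK293 cells (600 cells/well). Following 5 h at 37 C/5% CO2, 23 nL compound was pintooled; the signal was measured repeatedly during 40 h incubation.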

[8] = A CellTox Green Cytotoxicity Assay to monitor cytotoxicity in HEK293 cells - 0 hour (AID 1224869); note: nearly all actives have a fitted effect of over 50% in size
Method in brief: (§2)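 Read-out: fluorescence of a cell-impermeant cyanine dye staining DNA of dead cells, proportional to cytotoxicity. HEK293, 600 cells/well with reagent, compound (23 nL DMSO) added after 5 h; reads at 0, 8, 16, 24, 32, 40 h.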

[9] = qHTS RealTime-Glo MT Cell Viability Assay in HepG2 cells - 40 hour (AID 1224870); note: nearly all actives have a fitted effect of over 50% in size; note: potency is the fitted concentration of half-maximal effect
Method in brief: (§3)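 Real-time viability: cells seeded at 600 per well together with NanoLuc and cell-permeant prosubstrate, compounds added after 5 h incubation. Luminescence tracked at 0, 8, 16, 24, 32 and 40 h of exposure.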

[10] = A CellTox Green Cytotoxicity Assay to monitor cytotoxicity in HEK293 cells - 40 hour (AID 1224871); note: nearly all actives have a fitted effect of over 45% in size; note: potency is the fitted concentration of half-maximal effect
Method in brief: as §2

[11] = qHTS RealTime-Glo MT Cell Viability Assay in HEK293 cells - 16 hour (AID 1224872); note: nearly all actives have a fitted effect of over 50% in size; note: potency is the fitted concentration of half-maximal effect; for activity change, negative = cytotoxicity: top concentration of the series differs between compounds
Method in brief: as §1

[12] = qHTS RealTime-Glo MT Cell Viability Assay in HepG2 cells - 8 hour (AID 1224873); note: nearly all actives have a fitted effect of over 55% in size; note: potency is the fitted concentration of half-maximal effect
Method in brief: as §3

[13] = qHTS RealTime-Glo MT Cell Viability Assay in HEK293 cells - 40 hour (AID 1224874); conditions: RealTime-Glo luminescence; max response: stronger effect = lower value; note: nearly all actives have a fitted effect of over 50% in size; note: potency is the fitted concentration of half-maximal effect
Method in brief: (§4)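 Luminescence readout at each listed time point; HEK293, 600 cells/well, RealTime-Glo MT reagent added with cells; compounds pinned (23 nL in DMSO) after 5 h at 37 C; continuous culture at 37 C.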

[14] = A CellTox Green Cytotoxicity Assay to monitor cytotoxicity in HEK293 cells - 24 hour (AID 1224875); note: nearly all actives have a fitted effect of over 45% in size; note: potency is the fitted concentration of half-maximal effect
Method in brief: as §2

[15] = qHTS RealTime-Glo MT Cell Viability Assay in HepG2 cells - 32 hour (AID 1224877); note: nearly all actives have a fitted effect of over 55% in size; note: potency is the fitted concentration of half-maximal effect
Method in brief: (§5)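 Cell number in HepG2 cultures estimated from NanoLuc luminescence generated by metabolic reduction of a prosubstrate by living cells. The homogeneous, nonlytic format allowed repeated reads at 0, 8, 16, 24, 32 and 40 h of compound exposure.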

[16] = A CellTox Green Cytotoxicity Assay to monitor cytotoxicity in HepG2 cells - 24 hour (AID 1224878); note: nearly all actives have a fitted effect of over 45% in size
Method in brief: (§6)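 HepG2, 600 cells/well premixed w/ CellTox Green; 5 h settle, 37 C/5% CO2; pintool cpd add (DMSO); 37 C, 40 h; fluorescence read at 0, 8, 16, 24, 32, 40 h.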

[17] = A CellTox Green Cytotoxicity Assay to monitor cytotoxicity in HepG2 cells - 40 hour (AID 1224879); note: nearly all actives have a fitted effect of over 40% in size; note: potency is the fitted concentration of half-maximal effect
Method in brief: as §6

[18] = qHTS RealTime-Glo MT Cell Viability Assay in HEK293 cells - 0 hour (AID 1224880); note: nearly all actives have a fitted effect of over 45% in size; note: potency is the fitted concentration of half-maximal effect; for activity change, negative = cytotoxicity: top concentration of the series differs between compounds
Method in brief: as §4

[19] = qHTS RealTime-Glo MT Cell Viability Assay in HepG2 cells - 24 hour (AID 1224867); note: nearly all actives have a fitted effect of over 50% in size; note: potency is the fitted concentration of half-maximal effect
Method in brief: as §5

[20] = A CellTox Green Cytotoxicity Assay to monitor cytotoxicity in HepG2 cells - 16 hour (AID 1224876); note: nearly all actives have a fitted effect of over 45% in size
Method in brief: as §6
% is set by controls: 0 for no effect and ±100 for the full control effect.

Cc1cccc([N+](=O)[O-])c1C(=O)O
inactive: Potency [1] | Potency [2] | Potency [3] | Potency [4] | Potency [5] | activity change, positive = activation ([6]; at 92.4 µM (top of the series)) 4.9% | Potency [7] | Potency [8] | Potency [9] | Potency [10] | Potency [11] | Potency [12] | max response [13] -0.164% | Potency [14] | Potency [15] | Potency [16] | Potency [17] | Potency [18]

CCCCC/C=C/CC1CC(=O)OC1=O (stereo unspecified)
inactive: Potency [1] | Potency [2] | Potency [3] | Potency [5] | activity change, positive = activation ([6]; at 92.4 µM (top of the series)) 5.46% | Potency [19] | Potency [7] | Potency [8] | Potency [9] | Potency [10] | Potency [11] | Potency [12] | max response [13] 1.06% | Potency [14] | Potency [20] | Potency [16] | Potency [17] | Potency [18]

OCC(CO)N[C@H]1C[C@](O)(CO)[C@@H](O)[C@H](O)[C@H]1O
inactive: Potency [1] | Potency [2] | Potency [3] | Potency [4] | Potency [5] | activity change, positive = activation ([6]; at 42.5 µM (top of the series)) 2.44% | Potency [19] | Potency [7] | Potency [8] | Potency [9] | Potency [10] | Potency [11] | Potency [12] | max response [13] 11.4% | Potency [14] | Potency [20] | Potency [15] | Potency [16] | Potency [17] | Potency [18]

CCCCCCCCCCCCCCCCCl
inactive: activity change, negative = cytotoxicity [1] 8.74% [at 15.8 µM] | activation (H2AX phosphorylation) [2] 1.73% [at 31.6 µM] | activation [3] 0.196% [at 15.8 µM] | activity change, negative = cytotoxicity [4] 2.02% [at 31.6 µM] | activity, negative = inhibition [5] 15.7% [at 19 µM] | activity change, positive = activation ([6]; at 19 µM (top of the series)) 7.84% | activity change, negative = cytotoxicity [19] 5.56% [at 15.8 µM] | activity change, negative = cytotoxic [7] -2.48% [at 15.8 µM] | cytotoxicity [8] 1.64% [at 15.8 µM] | activity change, negative = cytotoxic [9] 12.5% [at 15.8 µM] | cytotoxicity increase [10] 10.8% [at 15.8 µM] | activity change, negative = cytotoxicity [11] 1.99% [at 15.8 µM] | viability change, negative = cytotoxic [12] 0.131% [at 15.8 µM] | max response [13] 0.0293% | activity change [14] 8.22% [at 15.8 µM, stronger effect = higher value] | activity change, negative = cytotoxic [15] 6.67% [at 15.8 µM] | cytotoxicity [16] 2.62% [at 15.8 µM] | cytotoxicity increase [17] 1.26% [at 15.8 µM] | activity change, negative = cytotoxicity [18] 2.19% [at 15.8 µM]

CCN1CCCC1CNC(=O)c1cc(S(=O)(=O)CC)c(N)cc1OC (stereo unspecified)
inactive: Potency [1] | Potency [2] | Potency [3] | Potency [5] | activity change, positive = activation ([6]; at 42.5 µM (top of the series)) 2.19% | Potency [19] | Potency [7] | Potency [8] | Potency [9] | Potency [10] | Potency [11] | Potency [12] | max response [13] 2.04% | Potency [14] | Potency [15] | Potency [17] | Potency [18]

CC(=O)O[C@]1(C(C)=O)CC[C@H]2[C@@H]3C[C@H](C)C4=CC(=O)CC[C@]4(C)[C@H]3CC[C@@]21C
active: Potency [7] 19.5 µM and 10.7 µM | Potency [11] 17.4 µM | Potency [13] 19.5 µM and 9.52 µM | Potency [18] 691 nM and 756 nM
inactive: Potency [1] | Potency [2] | Potency [3] | Potency [4] | Potency [19] | Potency [8] | Potency [9] | Potency [12] | Potency [14] | Potency [15] | Potency [16] | Potency [17]
48.9 µM (active) and inactive: Potency [10]

CC(=O)C1=C(C)[C@@H]2C[C@@]3(C1)[C@H](C)CC[C@H]3C2(C)C
inactive: Potency [1] | Potency [2] | Potency [3] | Potency [19] | Potency [7] | Potency [8] | Potency [9] | Potency [11] | Potency [12] | max response [13] -1.5% and -2.44% | Potency [14] | Potency [16] | Potency [18]
32.3 µM (active) and inactive: Potency [10]

O=C(O)Cn1cnnn1
inactive: Potency [1] | Potency [2] | Potency [4] | Potency [5] | activity change, positive = activation ([6]; at 42.5 µM (top of the series)) 4% | Potency [19] | Potency [7] | Potency [8] | Potency [9] | Potency [10] | Potency [11] | Potency [12] | max response [13] 0.0865% | Potency [14] | Potency [20] | Potency [15] | Potency [16] | Potency [17] | Potency [18]

CC1=CC(=O)c2ccccc2C1=O
active: Potency [2] 40.1 µM | Potency [4] 40.1 µM | Potency [5] 43.3 µM | Potency [19] 43.6 µM | Potency [7] 15.5 µM | Potency [9] 49 µM | Potency [10] 21.9 µM and 23.9 µM | Potency [12] 38.9 µM | Potency [13] 15.5 µM | Potency [14] 24.5 µM and 26.8 µM | Potency [15] 49 µM | Potency [17] 43.6 µM and 26.8 µM
inactive: activity change, positive = activation ([6]; at 42.5 µM (top of the series)) -26.5% | activity change, positive = activation ([6]; at 92.4 µM (top of the series)) -78.8% | Potency [8]
21.9 µM (active) and inactive: Potency [1]

CCC(CO)(CO)COCC(CC)(CO)CO
inactive: Potency [1] | Potency [2] | Potency [4] | Potency [5] | activity change, positive = activation ([6]; at 92.4 µM (top of the series)) 6.39% | Potency [19] | Potency [7] | Potency [8] | Potency [9] | Potency [10] | Potency [12] | max response [13] -1.05% | Potency [14] | Potency [20] | Potency [15] | Potency [16] | Potency [17] | Potency [18]

C[N+]1([O-])CCOCC1
inactive: Potency [1] | Potency [2] | Potency [4] | Potency [5] | activity change, positive = activation ([6]; at 92.4 µM (top of the series)) -0.0985% | Potency [19] | Potency [7] | Potency [8] | Potency [9] | Potency [10] | Potency [11] | Potency [12] | max response [13] 0.178% | Potency [14] | Potency [20] | Potency [15] | Potency [16] | Potency [17] | Potency [18]

C/C=C/c1ccc(OCC)c(O)c1
inactive: Potency [1] | Potency [2] | Potency [3] | Potency [4] | Potency [7] | Potency [8] | Potency [10] | Potency [11] | Potency [12] | max response [13] -14.3% and 2.47% | Potency [14] | Potency [20] | Potency [15] | Potency [16] | Potency [17] | Potency [18]

Reference: PubChem BioAssay (Tox21)
